Compound activity deposited in PubChem BioAssay by National Center for Advancing Translational Sciences (NCATS).
Rows were chosen to be rich in hits. Some 6.9% of all compounds tested hit in one or more screens of this group.
Giardia kill: Giardia lamblia killing. Giardia lamblia trophozoite viability. activity change, % at 7.66 µM, hits read low. actives 0.15% (n = 340,000). AID 540267; in the data active means activity change below about -80%; inconclusive means between about -30% and that limit;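 further: parasites exposed to compound for two days anaerobically before the ATP read; on the % scale 0 is the no-effect control and ±100 the full control effect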
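Trophozoites 100 cells/well + cpd; 48 hrs, 37 deg C, anaerobic. ATPLite 1-Step added, 15-30 min RT, luminescence read (ATP-based viability).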
Vif-APOBEC3F blk: inhibitors of Vif-A3F interaction; HeLa A3F-eYFP + Vif (tagged APOBEC3F with the HIV-1 protein that degrades it), YFP fluorescence increase; Potency, µM (highest dose often 46.1 µM), for the others: top-dose activity, negative = active; actives 0.2% (n = 390,000); AID 602313; further: potency means the concentration at half of the fitted maximal effect; % of control where 0% means no effect; nearly all actives have a fitted effect of over 65% in size
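HeLa cells stably expressing Vif plus C-terminally eYFP-tagged A3F were seeded, incubated overnight at 37 deg C, dosed with compound, incubated overnight again at 37 deg C. Yellow fluorescence (Ex 488/Em 500-530) reported blocked Vif-mediated A3F-eYFP degradation.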
SW480 rerep: DNA re-replication induction in SW480 cells; SW480 DNA re-replication, Hoechst DNA content imaging, 48 h; AID 624297; actives 1.8% (n = 340,000); Potency, µM (series often up to 46.1 µM), without a hit: at the top dose re-replication activation, most hits filed as activators; further: potency means the concentration at half of the fitted maximal effect; % of control where 0% means no effect; nearly all actives have a fitted effect of over 55% in size
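Hoechst fluorescence of nuclei (405 nm excitation, 500-530 nm emission) measured by plate-scanning imager after 48 hr compound exposure at 37 C; re-replication scored as increased number of nuclei with elevated intensity.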
IL-1B inflam inh: inhibitors of inflammasome signaling (IL-1 beta secretion); THP-1 LPS/ATP IL-1B secretion, AlphaLISA, 16 h; hits give low values; activity change, % at 57.5 µM; actives 4.7% (n = 360,000); AID 743279; in the data active means activity change below about -50%; inconclusive means mostly about -30% to -49%; further: on the % scale 0 is the no-effect control and ±100 the full control effect
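THP-1 cells pretreated 1 hr with compounds (up to 57.5 uM final), then stimulated with LPS (250 ng/mL final) plus ATP (1.25 mM final); secreted IL-1B measured by AlphaLISA after 16 hr, decreased signal indicating inhibition.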
MCF10A rereplic: DNA re-replication induction in MCF 10a cells | MCF 10A DNA re-replication, Hoechst nuclear intensity, 48 h | Potency, µM (highest dose often 46.1 µM), for inactives: top-dose activity, positive = re-replication, actives largely listed as activators | actives 2.9% (n = 350,000) | AID 624296; further: potency means the concentration at half of the fitted maximal effect; % of control where 0% means no effect; nearly all actives have a fitted effect of over 50% in size
Vif-APOBEC3G blk: Vif-A3G binding inhibition; Q9HC16; HeLa A3G-eYFP + Vif (tagged APOBEC3G with the HIV-1 protein that degrades it), YFP fluorescence, overnight; Potency, µM (highest dose often 46.1 µM), without a hit: top-dose activity, negative = active, usual class: inhibitors; actives 0.076% (n = 410,000); further: potency means the concentration at half of the fitted maximal effect; on the % scale 0 is the no-effect control and ±100 the full control effect; nearly all actives have a fitted effect of over 60% in size
Target sequence (Q9HC16 whole entry, looked up): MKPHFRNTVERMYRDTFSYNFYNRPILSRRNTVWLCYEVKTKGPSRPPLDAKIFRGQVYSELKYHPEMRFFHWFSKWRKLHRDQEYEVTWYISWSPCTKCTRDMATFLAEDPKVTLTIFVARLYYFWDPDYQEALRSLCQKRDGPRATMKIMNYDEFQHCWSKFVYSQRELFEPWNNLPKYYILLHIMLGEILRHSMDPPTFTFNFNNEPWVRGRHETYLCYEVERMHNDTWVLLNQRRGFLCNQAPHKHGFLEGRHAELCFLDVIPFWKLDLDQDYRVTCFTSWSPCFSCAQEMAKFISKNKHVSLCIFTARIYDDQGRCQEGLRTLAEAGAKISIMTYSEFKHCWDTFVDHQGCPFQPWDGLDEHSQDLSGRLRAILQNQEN
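Read-out is eYFP fluorescence (Ex 488/Em 500-530) from Vif-expressing HeLa A3G-eYFP cells; more signal means A3G escaped Vif-mediated degradation. Cells plated overnight, compound pinned in, incubated overnight at 37 deg C.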
Starred values were filed as active, the others as inactive. Unless noted, the call rests on the fitted dose curve; in most records, active means well fitted curve in the direction sought with a large enough effect; inconclusive means small, poorly fitted or top-dose-only effect, or another doubt; inactive means no such curve, though single readings can be large; an effect the other way counts as inactive or inconclusive.

CC(C)(C)n1ncc2c(=O)n(Cc3cccc(-c4ccccc4)c3)cnc21 was read as Vif-APOBEC3G blk 0%.
Cc1c(C(=O)Nc2cccc(Cl)c2)c2ccccn2c1CCc1ccncc1 was read as Giardia kill -10, Vif-APOBEC3F blk -20%, SW480 rerep inconclusive, IL-1B inflam inh -189*, MCF10A rereplic 7.3µM* and Vif-APOBEC3G blk -1%.
Cc1ccc(C(=O)NC2CC(C)(C)NC(C)(C)C2)cc1 was read as Giardia kill 8, Vif-APOBEC3F blk 12%, SW480 rerep -8%, IL-1B inflam inh 17, MCF10A rereplic 1% and Vif-APOBEC3G blk 1%.
Screening COc1ccc(Cn2ccc3nc(C)c(C(=O)N4CCN(c5cc(C)ccc5C)CC4)cc3c2=O)cc1 returned Vif-APOBEC3F blk 0% and Vif-APOBEC3G blk -1%.
Screening O=C(N/N=C/C1=Cc2ccccc2OC1)c1ccncc1 returned Giardia kill 16, Vif-APOBEC3F blk -17%, SW480 rerep 18µM*, IL-1B inflam inh -3, MCF10A rereplic inconclusive and Vif-APOBEC3G blk -4%.
`CC(C)c1ccc(/C=N/NC(=O)c2nnn(-c3nonc3N)c2CSC2=NCCS2)cc1` gave Giardia kill 0, Vif-APOBEC3F blk -29%, SW480 rerep -2%, IL-1B inflam inh -87*, MCF10A rereplic inconclusive and Vif-APOBEC3G blk -15%.
O=C(OCn1nnc2ccccc2c1=O)c1cccnc1Cl was read as Giardia kill 12, Vif-APOBEC3F blk -5%, SW480 rerep -6%, IL-1B inflam inh -2, MCF10A rereplic -6% and Vif-APOBEC3G blk 0%.
Screening CC(C)(C)C1CCC(=NNC(=O)c2cc3c(s2)CCCC3)CC1 (stereo not given) returned Giardia kill -20, Vif-APOBEC3F blk -17%, SW480 rerep -4%, IL-1B inflam inh 1, MCF10A rereplic 22% and Vif-APOBEC3G blk inconclusive.
`CCCn1c(N)c(C(=O)CSc2ncc(C(F)(F)F)cc2Cl)c(=O)[nH]c1=O` gave Giardia kill -1, Vif-APOBEC3F blk inconclusive, SW480 rerep 22%, IL-1B inflam inh 0, MCF10A rereplic 16µM* and Vif-APOBEC3G blk 1%.
Screening COc1ccc(-c2nnc(-c3cc4ccccc4oc3=O)o2)cc1 returned Giardia kill 7, Vif-APOBEC3F blk -6%, SW480 rerep 2%, IL-1B inflam inh -10, MCF10A rereplic -1% and Vif-APOBEC3G blk 1%.
Screening CCOC(=O)c1cc(OC(=O)c2cc(OC)cc(OC)c2)n(-c2ccccc2)n1 returned Vif-APOBEC3F blk -5% and Vif-APOBEC3G blk -4%.
Screening C=CCN1C(=O)C2C3CC(=O)C(c4ccccc43)C2C1=O (stereo not given) returned Giardia kill 11, Vif-APOBEC3F blk -11%, SW480 rerep 5.2µM*, IL-1B inflam inh 7, MCF10A rereplic 10% and Vif-APOBEC3G blk -3%.
`CC[n+]1c(/C=C/c2ccc(N(C)C)cc2)ccc2ccccc21` gave Giardia kill 2, Vif-APOBEC3F blk 1%, SW480 rerep -4%, IL-1B inflam inh -99*, MCF10A rereplic -29% and Vif-APOBEC3G blk -2%.
Screening CCCN(CCC)c1cc(C)nc2nc(-c3ccc(C(C)(C)C)cc3)nn12 returned Vif-APOBEC3F blk 0% and Vif-APOBEC3G blk 3%.
`CCCCNC(=O)CCCn1c(=O)c2ccccc2n(Cc2ccccc2C)c1=O` gave Vif-APOBEC3F blk -3% and Vif-APOBEC3G blk -1%.
COc1cc(C2CC(=O)c3cnc(N4CCN(Cc5ccccc5)CC4)nc3C2)cc(OC)c1OC (stereo not given) was read as Giardia kill -14, Vif-APOBEC3F blk -8%, SW480 rerep 2.9µM*, IL-1B inflam inh 12, MCF10A rereplic 13µM* and Vif-APOBEC3G blk inconclusive.
COc1ccc(C(c2c(O)ccc3ccccc23)N2CCOCC2)c(OC)c1 (stereo not given) was read as Giardia kill 5, Vif-APOBEC3F blk -24%, SW480 rerep inconclusive, IL-1B inflam inh 0, MCF10A rereplic 3.3µM* and Vif-APOBEC3G blk inconclusive.
`O=C(C[N+]12CCCc3cccc(c31)CCC2)c1ccc2ccc3cccc4ccc1c2c34` gave Vif-APOBEC3G blk -29%.
CCN(CCNC(=O)c1ccc(CSc2nc3ccncc3[nH]2)cc1)c1ccccc1 was read as Giardia kill -1, Vif-APOBEC3F blk -2%, SW480 rerep -7%, IL-1B inflam inh 36, MCF10A rereplic inconclusive and Vif-APOBEC3G blk 1%.
C#CCN(C[C@@H]1[C@@H](OC(=O)NCc2ccc(OC)c(OC)c2)[C@@H](OC(=O)NCc2ccc(OC)c(OC)c2)Cn2c(=O)ccc(=O)n21)S(=O)(=O)c1ccc(C)cc1 was read as Vif-APOBEC3F blk -1%, IL-1B inflam inh -106* and Vif-APOBEC3G blk inconclusive.
O=C(c1cc(-c2ccccc2Cl)on1)N1CCN(C(=O)c2ccco2)CC1 was read as Giardia kill 9, Vif-APOBEC3F blk -4%, SW480 rerep 1%, IL-1B inflam inh -29, MCF10A rereplic 7% and Vif-APOBEC3G blk 2%.
`CCC(C)NCCOc1ccc(C)cc1[N+](=O)[O-]` (stereo not given) gave Giardia kill 27, Vif-APOBEC3F blk -14%, SW480 rerep 0%, IL-1B inflam inh -54*, MCF10A rereplic 7% and Vif-APOBEC3G blk -2%.
N#CC1=C(SCC(=O)NC23CC4CC(CC(C4)C2)C3)NC(=O)C(C#N)C12CCCCC2 (stereo not given) was read as Giardia kill 17, Vif-APOBEC3F blk -3%, SW480 rerep 13%, IL-1B inflam inh inconclusive, MCF10A rereplic 16µM* and Vif-APOBEC3G blk 3%.
Screening COc1ccc(C(=O)Nc2cccc(OC)c2)cc1 returned Giardia kill inconclusive, Vif-APOBEC3F blk -7%, SW480 rerep -16%, IL-1B inflam inh -13, MCF10A rereplic -7% and Vif-APOBEC3G blk 1%.
Screening CN(C)S(=O)(=O)N(CC(=O)N1CCC(Cc2ccccc2)CC1)c1ccccc1 returned Giardia kill -28, Vif-APOBEC3F blk -10%, SW480 rerep -12%, IL-1B inflam inh 15, MCF10A rereplic -7% and Vif-APOBEC3G blk 3%.
COc1ccc(CNC(=O)c2ccc(Cn3c(=O)c4cccn4c4cccnc43)cc2)c(OC)c1 was read as Vif-APOBEC3F blk -12% and Vif-APOBEC3G blk 1%.
`Cc1ccc(-n2ncc3c(NCCC4=CCCCC4)ncnc32)cc1C` gave Vif-APOBEC3F blk 0% and Vif-APOBEC3G blk 0%.
For O=C1C=C(C#Cc2ccc(Oc3ccccc3)cc2)C[C@@H](c2ccc(F)cc2)C1 the results were Vif-APOBEC3F blk -1%, IL-1B inflam inh -80* and Vif-APOBEC3G blk -28%.
